Our source for the binding signal values is article PMC12820563, “FoxP3 forms a head-to-head dimer in vivo and stabilizes its multimerization on adjacent microsatellites”.

Over roughly 16,000 sequences, “rpm ratio (pull-down/input)” has its median near 0.5; the highest 2% begin near 5.5. For the sample, the highest values were picked, then their nearest neighbours and some sequences at random.

This test deals with T1, MBP-FoxP3dN (Mus musculus, UniProt Q99JB6 188-423).
T1 sequence: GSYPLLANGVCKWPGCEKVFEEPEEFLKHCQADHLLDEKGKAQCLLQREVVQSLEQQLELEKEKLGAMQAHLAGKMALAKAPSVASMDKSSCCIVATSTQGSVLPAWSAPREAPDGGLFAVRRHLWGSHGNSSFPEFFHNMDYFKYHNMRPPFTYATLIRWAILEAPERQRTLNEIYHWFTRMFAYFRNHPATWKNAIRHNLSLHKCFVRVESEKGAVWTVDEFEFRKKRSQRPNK
As to the kind of experiment: PD-seq (MBP pull-down with sequencing); 20 mM Tris-HCl pH 7.5, 100 mM NaCl, 1.5 mM MgCl2, 0.4 uM protein, 0.1 uM dsDNA library, 30 min, room temperature, amylose pull-down; high values mean tight binding. To be noted: protein: recombinant; tags: His6-MBP; chain copies: 2; dsDNA, one strand shown. An outline of the steps:
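Amylose resin was used to capture complexes formed during 30 min at room temperature in Tris pH 7.5 buffer with NaCl and MgCl2 between 0.4 µM His6-MBP-tagged mouse FoxP3 or FoxP1 fragment lacking the N-terminus, expressed in E. coli, and 0.1 µM Klenow-filled double-stranded degenerate DNA library. After three washes, the DNA was released with proteinase K, barcoded by PCR and sequenced on Illumina. Binding is pooled-replicate reads-per-million enrichment, pull-down over input.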
For the sequence “GATGATTGTTCTCCCAGCTGATGAATTTAATACATCGAGTAAACAAATTTTCCTAATCTTTCTGTTCAAGCGCCATCTAC”, the binding signal is 0.619 RPM ratio (pull-down/input). As for “GATGATTGTTCTCCCAGCTGATGAATTTGGTGTGTCGAGTAAACAAATTTTCCTAATCTTTCTGTTCAAGCGCCATCTAC”, the figure is 3.91 RPM ratio (pull-down/input); as for “GATGATTGTTCTCCCAGCTGATGAATTATGTCTGTCGAGTAAACAAATTTTCCTAATCTTTCTGTTCAAGCGCCATCTAC”, 1.14 RPM ratio (pull-down/input); as for “GATGATTGTTCTCCCAGCTGATGAATTCGGCAAGTCGAGTAAACAAATTTTCCTAATCTTTCTGTTCAAGCGCCATCTAC”, 1.34 RPM ratio (pull-down/input).

Regarding “GATGATTGTTCTCCCAGCTGATGAATTTGTTTTATCGAGTAAACAAATTTTCCTAATCTTTCTGTTCAAGCGCCATCTAC”, the binding signal is 6.46 RPM ratio (pull-down/input). Consider “GATGATTGTTCTCCCAGCTGATGAATTTCCCTTCTCGAGTAAACAAATTTTCCTAATCTTTCTGTTCAAGCGCCATCTAC”, for which the binding signal is 0.295 RPM ratio (pull-down/input). Take “GATGATTGTTCTCCCAGCTGATGAATTGCCTTTGTCGAGTAAACAAATTTTCCTAATCTTTCTGTTCAAGCGCCATCTAC”: the binding signal was 0.946 RPM ratio (pull-down/input).

In the case of “GATGATTGTTCTCCCAGCTGATGAATTTGGTTATTCGAGTAAACAAATTTTCCTAATCTTTCTGTTCAAGCGCCATCTAC”, the binding signal was 3.56 RPM ratio (pull-down/input). Then “GATGATTGTTCTCCCAGCTGATGAATTAAGACGATCGAGTAAACAAATTTTCCTAATCTTTCTGTTCAAGCGCCATCTAC”, with 0.207 RPM ratio (pull-down/input); and “GATGATTGTTCTCCCAGCTGATGAATTCACGCTTTCGAGTAAACAAATTTTCCTAATCTTTCTGTTCAAGCGCCATCTAC”, with 1.11 RPM ratio (pull-down/input). Then “GATGATTGTTCTCCCAGCTGATGAATTGTGCCGATCGAGTAAACAAATTTTCCTAATCTTTCTGTTCAAGCGCCATCTAC”, with 1.02 RPM ratio (pull-down/input); and “GATGATTGTTCTCCCAGCTGATGAATTAATCTTGTCGAGTAAACAAATTTTCCTAATCTTTCTGTTCAAGCGCCATCTAC”, with 0.322 RPM ratio (pull-down/input). With “GATGATTGTTCTCCCAGCTGATGAATTAGGACATTCGAGTAAACAAATTTTCCTAATCTTTCTGTTCAAGCGCCATCTAC”, the binding signal is 0.784 RPM ratio (pull-down/input). As for “GATGATTGTTCTCCCAGCTGATGAATTCCAGTAATCGAGTAAACAAATTTTCCTAATCTTTCTGTTCAAGCGCCATCTAC”, the binding signal was 0.477 RPM ratio (pull-down/input). As for “GATGATTGTTCTCCCAGCTGATGAATTCGTTTCCTCGAGTAAACAAATTTTCCTAATCTTTCTGTTCAAGCGCCATCTAC”, the figure is 1.76 RPM ratio (pull-down/input); as for “GATGATTGTTCTCCCAGCTGATGAATTTTTGTATTCGAGTAAACAAATTTTCCTAATCTTTCTGTTCAAGCGCCATCTAC”, 2.57 RPM ratio (pull-down/input). On to “GATGATTGTTCTCCCAGCTGATGAATTTTTTTTATCGAGTAAACAAATTTTCCTAATCTTTCTGTTCAAGCGCCATCTAC”, for which the binding signal was 0.295 RPM ratio (pull-down/input).

Take “GATGATTGTTCTCCCAGCTGATGAATTCTTCGATTCGAGTAAACAAATTTTCCTAATCTTTCTGTTCAAGCGCCATCTAC”: the binding signal was 0.253 RPM ratio (pull-down/input). As for “GATGATTGTTCTCCCAGCTGATGAATTTTTTTTCTCGAGTAAACAAATTTTCCTAATCTTTCTGTTCAAGCGCCATCTAC”, the figure is 0.267 RPM ratio (pull-down/input). As for “GATGATTGTTCTCCCAGCTGATGAATTATCAAACTCGAGTAAACAAATTTTCCTAATCTTTCTGTTCAAGCGCCATCTAC”, the figure is 0.363 RPM ratio (pull-down/input).

Consider “GATGATTGTTCTCCCAGCTGATGAATTTGTTATTTCGAGTAAACAAATTTTCCTAATCTTTCTGTTCAAGCGCCATCTAC”, for which the binding signal was 7.62 RPM ratio (pull-down/input). As for “GATGATTGTTCTCCCAGCTGATGAATTAAGACGGTCGAGTAAACAAATTTTCCTAATCTTTCTGTTCAAGCGCCATCTAC”, the figure is 0.236 RPM ratio (pull-down/input).

“GATGATTGTTCTCCCAGCTGATGAATTCTAGCTGTCGAGTAAACAAATTTTCCTAATCTTTCTGTTCAAGCGCCATCTAC”: the binding signal is 0.392 RPM ratio (pull-down/input). As for “GATGATTGTTCTCCCAGCTGATGAATTATAAAGATCGAGTAAACAAATTTTCCTAATCTTTCTGTTCAAGCGCCATCTAC”, the figure is 0.233 RPM ratio (pull-down/input); as for “GATGATTGTTCTCCCAGCTGATGAATTTTGCTATTCGAGTAAACAAATTTTCCTAATCTTTCTGTTCAAGCGCCATCTAC”, 5.16 RPM ratio (pull-down/input).

“GATGATTGTTCTCCCAGCTGATGAATTCTTCGCATCGAGTAAACAAATTTTCCTAATCTTTCTGTTCAAGCGCCATCTAC”: the binding signal was 0.708 RPM ratio (pull-down/input). “GATGATTGTTCTCCCAGCTGATGAATTTGGTGCTTCGAGTAAACAAATTTTCCTAATCTTTCTGTTCAAGCGCCATCTAC”: the binding signal was 1.59 RPM ratio (pull-down/input). Turning to “GATGATTGTTCTCCCAGCTGATGAATTTGTGGTGTCGAGTAAACAAATTTTCCTAATCTTTCTGTTCAAGCGCCATCTAC”, the binding signal is 6.2 RPM ratio (pull-down/input). Then “GATGATTGTTCTCCCAGCTGATGAATTTGCTTGCTCGAGTAAACAAATTTTCCTAATCTTTCTGTTCAAGCGCCATCTAC”, with 6.22 RPM ratio (pull-down/input); and “GATGATTGTTCTCCCAGCTGATGAATTTAGTTAGTCGAGTAAACAAATTTTCCTAATCTTTCTGTTCAAGCGCCATCTAC”, with 2.54 RPM ratio (pull-down/input). “GATGATTGTTCTCCCAGCTGATGAATTGTGCCATTCGAGTAAACAAATTTTCCTAATCTTTCTGTTCAAGCGCCATCTAC”: the binding signal was 6.37 RPM ratio (pull-down/input). As for “GATGATTGTTCTCCCAGCTGATGAATTCGCGGAGTCGAGTAAACAAATTTTCCTAATCTTTCTGTTCAAGCGCCATCTAC”, the figure is 0.23 RPM ratio (pull-down/input); as for “GATGATTGTTCTCCCAGCTGATGAATTGAGCATTTCGAGTAAACAAATTTTCCTAATCTTTCTGTTCAAGCGCCATCTAC”, 6.08 RPM ratio (pull-down/input); as for “GATGATTGTTCTCCCAGCTGATGAATTGCGGCATTCGAGTAAACAAATTTTCCTAATCTTTCTGTTCAAGCGCCATCTAC”, 7.34 RPM ratio (pull-down/input). Then “GATGATTGTTCTCCCAGCTGATGAATTATAACCGTCGAGTAAACAAATTTTCCTAATCTTTCTGTTCAAGCGCCATCTAC”, with 0.364 RPM ratio (pull-down/input); and “GATGATTGTTCTCCCAGCTGATGAATTCCGCATTTCGAGTAAACAAATTTTCCTAATCTTTCTGTTCAAGCGCCATCTAC”, with 6.33 RPM ratio (pull-down/input).
